Screening data from PubChem BioAssay.
BoNT-A LC inh2: BoNT A light chain protease inhibition; AID 588499; inhibition, % at 10 µM; multiplex microsphere protease substrate cleavage, flow cytometry; 0.17% of 360,000 active; also: plate controls were buffer without enzyme for full effect and enzyme alone for no effect
Autofluor counter: counter-screen for toxin protease inhibitors: compound fluorescence | compound autofluorescence counterscreen, microsphere flow cytometry; active compounds read high | fluorescence intensity (test concentration not listed) | 3.1% of 360,000 active | AID 624483; in the data active = fluorescence intensity above about 16000; inconclusive = no clear call, values can overlap the other calls
MazF activator: activators of E. coli MazEF toxin-antitoxin RNase | FAM/BHQ RNA-DNA oligo cleavage fluorescence, 5 h | 0.32% of 350,000 active | P0AE70 | AID 504720 | activation, % at 20 µM; in the data active = activation above about 50%
BoNT F protease: BoNT F light chain protease inhibition; Multiplex microsphere protease cleavage assay, flow cytometry; inhibition, % at 10 µM; 0.22% of 360,000 active; AID 588497; in the data active = inhibition above about 35%, passing the limit was not always enough; inconclusive = no clear call, values can overlap the other calls; also: plate controls were buffer without enzyme for full effect and enzyme alone for no effect
Anthrax LF inh2: anthrax lethal factor protease inhibition; 0.12% of 360,000 active; P15917; inhibition, % at 10 µM; multiplex microsphere protease cleavage assay, LF; AID 588501; also: plate controls were buffer without enzyme for full effect and enzyme alone for no effect
Starred values were filed as active, the others as inactive; ? = inconclusive; . = no result given. An excerpt weighted towards active compounds, which were near 3.6% of everything screened. Rule as the data show it, unless noted: active = inhibition above about 30%; inconclusive = no clear call, values can overlap the other calls; inactive = below that.

SMILES | BoNT-A LC inh2 | Autofluor counter | MazF activator | BoNT F protease | Anthrax LF inh2
CCOc1ccc(CCNC(=O)C2CC(=O)N(Cc3ccc(OC)cc3)C2)cc1OCC (configuration not stated) | 2 | 5507 | 5 | 2 | -2
Cc1ccc2c(=O)n3c(nc2c1)C(Cc1ccccc1)NC(=O)c1cc2ccccc2cc1-3 (configuration not stated) | 0 | 3802 | -9 | -7 | -5
Cc1nc(=O)c(-c2ccccc2)c(C)n1-c1ccc(C(=O)O)cc1 | 1 | 22979* | 3 | -1 | 0
CCCCCC(C)NC(=O)c1cc(S(=O)(=O)N2CCCCC2)ccc1N1CCOCC1 (configuration not stated) | -1 | 9288 | -3 | 1 | -2
N/C(=N\OC(=O)C(c1ccccc1)c1ccccc1)c1cccnc1 | 0 | 11168 | 5 | -15 | -5
C=CCNc1nc(Cl)nc(Nc2cc(Cl)ccc2OC)n1 | 1 | 4088 | 58* | 13 | -13
Cc1ccccc1-n1c(-c2ccncc2)n[nH]c1=S | 1 | 3878 | 2 | 5 | -2
CCC(C)c1ccc(O)c(N)c1 (configuration not stated) | 0 | 16286* | -4 | -3 | -3
Cc1ccc(-n2nnc3c(=O)oc4ccccc4c32)cc1 | . | . | 10 | . | .
O=C(C/C=N/OCc1ccc(Cl)cc1Cl)c1ccc(Cl)cc1 | 1 | 22103* | 2 | -2 | -3
Cc1cc2c(C)cc(=O)oc2c2c1NCCC2 | -6 | 25354* | 8 | -7 | -2
Clc1ccc(Cn2c(-c3cccnc3Cl)nc3ccccc32)c(Cl)c1 | ? | 21985* | -9 | 2 | -1
O=C(C1CC(=O)N(C2CCCC2)C1)N1CCN(c2ccccc2)CC1 (configuration not stated) | 3 | 5021 | 4 | 5 | 0
Cc1cc(C)cc(OCc2nnc(SCC(=O)c3ccccc3)o2)c1 | ? | 19614* | 0 | -2 | -2
Cc1cc(C)c(S(=O)(=O)NCc2cn3ccccc3n2)c(C)c1 | 0 | 4825 | 4 | 0 | -1
COc1ccc(CNC(=O)c2sc(=O)n(Cc3ccccc3OC)c2C)cc1 | -1 | 3972 | . | -3 | -8
CCN(CC)S(=O)(=O)c1cc(NC(=O)COC(=O)CCc2nc3ccccc3s2)ccc1C | ? | 22825* | -11 | -1 | -5
COCC(=O)N1CCCC(C(=O)c2ccc(-c3ccccc3)c(F)c2)C1 (configuration not stated) | 0 | 4117 | -1 | -4 | -1
CCOC(=O)c1cnn2c(C(F)(F)F)cc(-c3ccco3)nc12 | 0 | 5098 | 6 | -4 | 4
CCC(C)NS(=O)(=O)c1ccc(S(=O)(=O)N2CCCC3(CCCCC3)C2)cc1 (configuration not stated) | 2 | 21732* | -1 | 0 | -5
CCCCNC(=O)C1(C)CCCCN1Cc1ccc2ccccc2c1 (configuration not stated) | 0 | 3929 | . | 4 | 1
COc1ccc(-c2nnc(SCC(N)=O)n2N)cc1 | 2 | 10349 | -2 | 5 | 4
CC1CN(Cc2nc3c(c(=O)n(C)c(=O)n3C)n2Cc2ccccc2)CC(C)O1 (configuration not stated) | -1 | 6003 | 0 | -8 | -1
NC(N)=NN=C1c2ccccc2-c2ccccc21 | 2 | 8153 | -2 | 82* | 49*
CC1CCCC/C1=N\NS(=O)(=O)c1ccc(Br)cc1 (configuration not stated) | 1 | 4031 | 78* | 6 | -3
SMILES | BoNT-A LC inh2 | Autofluor counter | MazF activator | BoNT F protease | Anthrax LF inh2
Cc1ccc(Nc2nc(N3CCOCC3)nc(N3CCOCC3)n2)cc1C | 1 | 5943 | 2 | -3 | 0
C=CCn1c(SCC(=O)N(CC)CC)nc(O)cc1=O | ? | 23021* | 1 | -1 | -2
CN(C)/C=C(/C(=O)c1ccc(Cl)cc1)S(=O)(=O)c1ccc(Cl)cc1 | -1 | 16355* | 10 | -5 | -1
CCNC(=S)NNC(=O)c1cc(CC(C)C)nc2ccccc12 | ? | 22680* | 6 | 1 | 0
CCn1c(C)nc2cc(C(=O)NNS(=O)(=O)c3c(C)c(C)cc(C)c3C)ccc21 | 0 | 24040* | 23 | 2 | -1
CN(C(=S)Nc1ccc(F)cc1)C1(c2ccccc2Cl)CCCCC1=O (configuration not stated) | -1 | 24303* | -1 | -3 | 1
CSc1nc(N2CCOCC2)c2ccccc2n1 | -1 | 23367* | -8 | 0 | 0
CCCN1C(=O)C(=O)c2cc(Cl)ccc21 | -1 | 3888 | -1 | 2 | -8
Cc1c(C(=O)NC(C)c2ccncc2)oc2ccccc12 (configuration not stated) | ? | 21661* | 17 | -1 | -3
